Measured values: PubChem BioAssay AID1159566 (Broad Institute, 2015)
Measured potencies and affinities stand elsewhere.

Test: P. falciparum Dd2 growth inhibitors, dose response, SYBR Green, dry powder samples (AID 1159566)
Conditions: SYBR Green fluorescence; series mostly up to 19.5 µM; activity change: at the top concentration; call rule not given here

Activity change, inactive:
Cc1ccccc1-c1ccccc1[C@H]1[C@@H](C#N)N(C(=O)c2ccccc2)[C@@H]1CO 7.53%
COc1cccc(C#Cc2ccc([C@H]3[C@@H](CO)N(C(=O)c4ccccn4)[C@H]3C#N)cc2)c1 -5.01%
C[C@@H]1CN([C@H](C)CO)C(=O)c2cccc(NC(=O)c3ccc(-c4nccs4)cc3)c2O[C@H]1CN(C)Cc1ccc(C(F)(F)F)cc1 29.4%
O=C(NC[C@@H]1CC[C@H]2[C@H](CN2Cc2cc(-c3ccccc3)on2)O1)c1ccc2c(c1)OCO2 19%
COc1ccc(S(=O)(=O)Nc2ccc3c(c2)CC(=O)N([C@@H](C)CO)C[C@H](C)[C@H](CN(C)S(=O)(=O)c2ccc(OC)cc2)O3)cc1 43.3% [at 21 µM]
